# Source: PubChem BioAssay (several laboratories)
# PTK2B oligo ant = Pyk2 (human) oligomerization antagonism; 99,000 compounds, 0.83% hits; AID 1347419; Q293 cells, Pyk2 FERM NanoBiT luminescence; hits give low values; z-score (the deposit names both 25 µM and 10 µM); Q14289;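 active means Z-score of -3 or lower, scaled per plate to the spread of control and sample wells; inactive means z-score above -3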;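 further: negative z-score means lost luminescence so less FERM oligomerization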
# CYP2C9 inh = inhibitors of human CYP2C9. CYP2C9 Supersomes, luciferin-H conversion, luminescence. inhibition, % at 5 µM. 96,000 compounds, 20% hits;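 active means blocking of liver enzyme CYP2C9 beyond about 50% at 5 µM, limit read from the data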
# Cav3 T inh = blocks human Cav3.2 T-type calcium channel; O95180; Cav3.2-expressing cells, Fluo-4 calcium fluorescence FDSS; hits give low values; B-score at 10 µM; 100,000 compounds, 4% hits; AID 449739;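 active means single-dose well whose peak fluorescence ratio is a statistical outlier from its plate by either plate-standardised score or position-corrected B-score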
# CYP2C19 inhib = inhibitors of human CYP2C19 | P33261 | CYP2C19 Supersomes, luciferin-H EGE luminescence, 30 min | inhibition, % at 5 µM | 96,000 compounds, 21% hits;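 active means CYP2C19 inhibition above a set limit at 5 µM in the primary screen, cut at about 50% in these data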
# CYP2C9 activ = CYP2C9 (human) activation; P11712; activation factor at 5 µM; AID 1024; 96,000 compounds, 1.4% hits; recombinant CYP2C9, luciferin-H conversion, luminescence; hits give high values; factor 1 = untreated enzyme, 0 = blocked;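 active means activation factor of 2 or more for CYP2C9 at a 5 µM dose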
# CYP2C19 activ = cytochrome P450 2C19 (human) activation; P33261; recombinant CYP2C19, luciferin-H EGE luminescence; hits give high values; 0 = fully inhibited enzyme, 1 = untreated enzyme; activation factor at 5 µM; 96,000 tested, under 10 active; AID 1025;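 active means activation factor of at least 2 at 5 µM in the primary screen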
# Hits are given with their value; i = inactive; nt = no result given. Sampled rows, rich in hits. Any-hit rate of the full collection: about 27%.
SMILES,PTK2B oligo ant,CYP2C9 inh,Cav3 T inh,CYP2C19 inhib,CYP2C9 activ,CYP2C19 activ
Cc1ccc(-n2c(O)c(C=Nc3ccc4c(c3)OCO4)c3ccccc3c2=O)cc1C,i,i,i,i,i,i
CCCOC(=O)c1ccc(NS(=O)(=O)c2cccs2)cc1,i,100,-5,i,i,i
COc1ccc(C2CC(c3cccc(C)c3)n3ncnc3N2)cc1 (stereo not drawn),nt,61,i,96,i,i
c1ccn2c(SCc3ccc4c(c3)OCO4)nnc2c1,i,i,i,65.3,i,i
O=C(OC1CCOC1=O)c1cc(-c2ccc(Cl)cc2)nc2ccccc12 (stereo not drawn),i,i,i,i,i,i
c1coc(C2Nc3ccccc3-c3nc4ccccc4n32)c1 (stereo not drawn),i,91,i,80,i,i
CCN(C(=O)CCS(=O)(=O)c1ccc(Br)cc1)c1ccc2c(c1)OCO2,i,i,nt,67,i,i
COc1cc2c(cc1OC)C(c1ccc(-c3ccc(Cl)c(Cl)c3)o1)=NCC2,i,95,i,83,i,i
O=C(NNc1ncc(C(F)(F)F)cc1Cl)c1c(Cl)cccc1Cl,i,i,i,i,2.4,i
CCN(CCNC(=O)C1CCCN(Cc2nc(-c3ccc(OC)cc3)oc2C)C1)c1ccccc1 (stereo not drawn),i,61,-4.9,55,i,i
COc1ccc(S(=O)(=O)N2CCCC2C(=O)NCc2cccs2)cc1 (stereo not drawn),i,i,i,67.6,3.1,i
COc1cccc(C2CC(=O)NC(SC)=C2C#N)c1 (stereo not drawn),nt,62.3,nt,63.9,i,i
COC(=O)c1cccc(S(=O)(=O)N2CCN(c3nc4ccccc4s3)CC2)c1,i,i,i,i,i,i
COc1cc2c(O)c3c(c(-c4ccc5c(c4)OCO5)c2cc1OC)C(=O)OC3,i,68,-4.2,i,i,i
O=C(CSc1nc(O)c(C2CCCCC2)c(=O)[nH]1)Nc1ccc(Cl)cc1,i,66,-7.8,i,i,i
O=C(CSc1nnc2ccccn12)N1CCOCC1,i,i,i,i,i,i
O=C(C#Cc1ccccc1)c1ccc([N+](=O)[O-])cc1,i,i,i,i,i,i
O/N=C(\Cc1cscn1)c1ccc(O)cc1O,i,i,i,i,i,i
NC1=NC[C@@H](Cc2ccc(O)cc2)N1CCC12CC3CC(CC(C3)C1)C2,nt,nt,i,nt,nt,nt
CCOC(=O)c1nnn(CC(=O)Nc2cc(Cl)ccc2C)c1C(=O)OCC,i,i,i,i,i,i
CCOc1ccccc1Nc1nc(N)nc(CSc2nncn2C)n1,i,i,i,i,i,i
Oc1ccc(Nc2nc(-c3ccc(O)cc3)cs2)cc1,i,i,i,i,i,i
CNC(=S)NNC(=O)c1sccc1OCc1ccc(C)cc1,i,i,i,i,i,i
Fc1ccccc1Cc1nnc2n1N=C(c1ccc(Cl)cc1)CS2,i,56.1,i,i,i,i
CN(Cc1cccs1)C(=O)COc1cccc(-n2cnnn2)c1,i,i,i,i,i,i
SMILES,PTK2B oligo ant,CYP2C9 inh,Cav3 T inh,CYP2C19 inhib,CYP2C9 activ,CYP2C19 activ
Cc1nn(C)cc1C(C(=O)NC1CCCCC1)N(C(=O)Cn1nnc2ccccc21)c1ccc(F)cc1 (stereo not drawn),i,i,i,i,i,i
CCOC(=O)c1nn(-c2ccc3c(c2)OCO3)cc1O,i,nt,i,nt,nt,nt
CCOC(=O)c1cn(CC)c2ccc(Br)cc2c1=O,i,i,i,i,2,i
Cn1cccc1CC(=O)N/N=C\c1c2ccccc2cc2ccccc12,i,i,i,52,i,i
COCCn1c(=O)[nH]c2cc(C(=O)NCCN3CCN(c4ccc(OC)cc4)CC3)ccc2c1=O,i,nt,i,nt,nt,nt
O=C(c1ccc(-c2ccccc2Cl)s1)N1CCOCC1,nt,nt,i,nt,nt,nt
Fc1ccccc1CSc1nncn1NC/C=C/c1ccccc1,i,i,i,53,i,i
CC(C)(C)OC(=O)N[C@@H](Cc1ccccc1)c1nnc(SCC(=O)O)o1,i,56.4,i,i,i,i
CC(C)(C)C1CCc2onc(C(=O)Nc3cnn(Cc4ccc(F)cc4)c3)c2C1 (stereo not drawn),i,i,i,i,i,i
CC(C)Cn1c(-c2ccc(F)cc2)n[nH]c1=S,i,i,i,86,i,i
